Test results reported in PubChem BioAssay (Tox21).
Results filed as inconclusive are left out. Calls of active or inactive are those of the source. Unless noted, the call rests on the fitted dose curve; in most records, active means well fitted curve in the direction sought with a large enough effect in the repeat runs; inconclusive means weak or mixed curves; inactive means no such curve, though single readings can be large; an effect the other way counts as inactive or inconclusive.

Key:
[1] = qHTS assay to identify small molecule agonists of the peroxisome proliferator-activated receptor delta (PPARd) signaling pathway - cell viability counter screen (AID 743211); further: on the % scale 0 is the no-effect control and ±100 the full control effect; nearly all actives have a fitted effect of over 55% in size
In short: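 Following 5 h plating at 37 C and 5% CO2, PPARd UAS-bla HEK293H cells took up test compounds for 17 h. Viability was quantified by luminescence 30 min after CellTiter-Glo addition at room temperature.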

[2] = target: Peroxisome proliferator-activated receptor delta (Homo sapiens) (UniProt Q03181); test: qHTS assay to identify small molecule agonists of the peroxisome proliferator-activated receptor delta (PPARd) signaling pathway (AID 743212; calls by dose curve; further: on the % scale 0 is the no-effect control and ±100 the full control effect)
Chain of Peroxisome proliferator-activated receptor delta (Homo sapiens) (Q03181 whole entry, looked up): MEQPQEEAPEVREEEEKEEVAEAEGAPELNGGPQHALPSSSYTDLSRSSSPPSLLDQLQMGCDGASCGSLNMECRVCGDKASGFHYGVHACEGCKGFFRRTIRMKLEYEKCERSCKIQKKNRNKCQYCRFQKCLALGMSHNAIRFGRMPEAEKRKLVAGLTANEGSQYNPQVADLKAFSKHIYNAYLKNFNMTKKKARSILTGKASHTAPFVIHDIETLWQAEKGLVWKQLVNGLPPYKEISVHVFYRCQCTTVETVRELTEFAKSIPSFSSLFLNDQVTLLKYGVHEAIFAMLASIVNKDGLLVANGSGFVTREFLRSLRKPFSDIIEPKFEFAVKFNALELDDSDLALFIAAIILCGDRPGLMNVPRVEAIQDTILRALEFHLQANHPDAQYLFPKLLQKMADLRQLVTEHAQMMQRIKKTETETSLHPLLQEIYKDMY
In short: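 Beta-lactamase reporter readout: a ratiometric FRET signal from the LiveBLAzer substrate after 2 h at room temperature. Compound exposure at 37 °C in PPARδ-bla HEK293H cells driven by an upstream activator sequence.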

[3] = qHTS assay to identify small molecule antagonists of the peroxisome proliferator-activated receptor delta (PPARd) signaling pathway - cell viability counter screen (AID 743213); further: on the % scale 0 is the no-effect control and ±100 the full control effect; nearly all actives have a fitted effect of over 50% in size
In short: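 Cytotoxicity counter screen: CellTiter-Glo luminescence read 30 min after addition, in the same wells as the reporter assay. There, PPARd UAS-bla HEK293H cells (3000/well) were treated 17 h at 37 C with compound and 300 nM L165041.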

[4] = target: Peroxisome proliferator-activated receptor delta (Homo sapiens) (UniProt Q03181); test: qHTS assay to identify small molecule antagonists of the peroxisome proliferator-activated receptor delta (PPARd) signaling pathway (AID 743215; active means well fitted inhibition curve with a large enough effect in the signal ratio in the repeat runs, not every such curve was filed as active; the % refers to the signal ratio;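 further: cells stimulated with agonist L165041 at 300 nM final during compound exposure; series mostly up to about 62 µM; on the % scale 0 is the no-effect control and ±100 the full control effect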)
In short: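 Cells: HEK293H with a UAS-driven beta-lactamase reporter responsive to PPARd. Compounds were co-added with L165041 (300 nM, final) and incubated 17 h at 37 C before a 2 h room-temperature FRET substrate step and fluorescence reading.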

[5] = target: Bile acid receptor (Homo sapiens) (UniProt Q96RI1); test: qHTS assay to identify small molecule antagonists of the farnesoid-X-receptor (FXR) signaling pathway (AID 743217; active means well fitted inhibition curve with a large enough effect in the signal ratio in the repeat runs, not every such curve was filed as active; the % refers to the signal ratio; further: on the % scale 0 is the no-effect control and ±100 the full control effect)
Chain of Bile acid receptor (Homo sapiens) (Q96RI1 whole entry, looked up): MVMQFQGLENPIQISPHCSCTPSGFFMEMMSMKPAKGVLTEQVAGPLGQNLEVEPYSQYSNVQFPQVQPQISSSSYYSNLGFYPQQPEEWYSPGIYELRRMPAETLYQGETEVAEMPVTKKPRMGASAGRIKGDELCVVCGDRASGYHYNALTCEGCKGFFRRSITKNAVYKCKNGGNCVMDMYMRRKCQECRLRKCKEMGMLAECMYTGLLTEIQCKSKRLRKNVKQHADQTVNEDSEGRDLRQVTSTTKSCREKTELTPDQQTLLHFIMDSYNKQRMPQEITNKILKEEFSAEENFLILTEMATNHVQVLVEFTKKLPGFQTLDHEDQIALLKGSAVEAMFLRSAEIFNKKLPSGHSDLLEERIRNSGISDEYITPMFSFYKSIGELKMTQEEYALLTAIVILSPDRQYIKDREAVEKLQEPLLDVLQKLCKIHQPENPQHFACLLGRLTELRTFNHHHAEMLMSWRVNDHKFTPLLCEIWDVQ
In short: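 Cells carrying a UAS-driven beta-lactamase reporter (GeneBLAzer FXR-UAS-bla HEK 293T) were plated and rested 5 h at 37 °C. Compounds in DMSO were added alongside chenodeoxycholic acid agonist at 50 uM final and left 16 h at 37 °C before FRET substrate readout.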

[6] = qHTS assay to identify small molecule agonists of the farnesoid-X-receptor (FXR) signaling pathway - cell viability counter screen (AID 743218); further: on the % scale 0 is the no-effect control and ±100 the full control effect; nearly all actives have a fitted effect of over 45% in size
In short: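 Cells were seeded, left 5 h at 37 C and 5% CO2, then dosed with compound in DMSO for 16 h. After the beta-lactamase FRET read, CellTiter-Glo was added and luminescence measured 30 min later.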

[7] = qHTS assay to identify small molecule antagonists of the farnesoid-X-receptor (FXR) signaling pathway - cell viability counter screen (AID 743221; active means well fitted cell-killing curve with a large enough effect in the repeat runs, not every such curve was filed as active; further: on the % scale 0 is the no-effect control and ±100 the full control effect; nearly all actives have a fitted effect of over 50% in size)
In short: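 Compound effects on cell number were measured as CellTiter-Glo luminescence in HEK 293T cells expressing FXR-UAS-bla, after 16 h at 37 C with 50 uM CDCA (final).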

[8] = target: Vitamin D3 receptor (Homo sapiens) (UniProt P11473); test: qHTS assay to identify small molecule agonists of the vitamin D receptor (VDR) signaling pathway (AID 743222; calls by dose curve; further: on the % scale 0 is the no-effect control and ±100 the full control effect)
Chain of Vitamin D3 receptor (Homo sapiens) (P11473 whole entry, looked up): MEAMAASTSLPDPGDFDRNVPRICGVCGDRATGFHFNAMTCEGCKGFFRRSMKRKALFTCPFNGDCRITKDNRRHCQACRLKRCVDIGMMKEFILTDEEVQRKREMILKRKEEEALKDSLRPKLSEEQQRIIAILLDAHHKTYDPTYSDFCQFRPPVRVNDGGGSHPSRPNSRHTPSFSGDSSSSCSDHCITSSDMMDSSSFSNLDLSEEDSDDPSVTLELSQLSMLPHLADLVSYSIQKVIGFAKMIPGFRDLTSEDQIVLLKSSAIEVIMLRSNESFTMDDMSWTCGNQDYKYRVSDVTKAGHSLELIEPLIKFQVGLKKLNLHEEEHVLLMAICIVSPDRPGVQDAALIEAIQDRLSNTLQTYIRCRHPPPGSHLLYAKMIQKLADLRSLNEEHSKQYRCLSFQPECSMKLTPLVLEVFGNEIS
In short: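 Cells carrying a VDR-driven beta-lactamase reporter are seeded at 2,000 per well and rested 4 h. Compounds in DMSO are added for 16 h at 37C, and FRET substrate fluorescence is measured after 2 h at room temperature.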

[9] = target: Vitamin D3 receptor (Homo sapiens) (UniProt P11473); test: qHTS assay to identify small molecule antagonists of the vitamin D receptor (VDR) signaling pathway (AID 743223; active means well fitted inhibition curve with a large enough effect in the signal ratio in the repeat runs, not every such curve was filed as active; the % refers to the signal ratio; further: on the % scale 0 is the no-effect control and ±100 the full control effect)
In short: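 Beta-lactamase activity in VDR-bla cells is measured by FRET substrate fluorescence (2 h, room temperature) after cells spend 16 h at 37C with test compound and 3 nM final 1alpha,25-dihydroxyvitamin D3.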

[10] = qHTS assay to identify small molecule agonists of the vitamin D receptor (VDR) signaling pathway - cell viability counter screen (AID 743224); further: series mostly up to about 63 µM; on the % scale 0 is the no-effect control and ±100 the full control effect; nearly all actives have a fitted effect of over 50% in size
In short: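 Cells: VDR-bla, 2,000/well, settled 4 h. Treatment: compounds in DMSO, 16 h, 37C/5% CO2. Readout: CellTiter-Glo luminescence after 30 min RT.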

[11] = qHTS assay to identify small molecule antagonists of the vitamin D receptor (VDR) signaling pathway - cell viability counter screen (AID 743225); further: on the % scale 0 is the no-effect control and ±100 the full control effect; nearly all actives have a fitted effect of over 50% in size
In short: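 In this counter screen, VDR-bla HEK 293T cells receive test compound plus 3 nM final calcitriol for 16 h at 37C. Room-temperature steps of 2 h with the beta-lactamase substrate, then 30 min with CellTiter-Glo, precede the luminescence read.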

[12] = qHTS assay to identify small molecule agonists of the NFkB signaling pathway (AID 1159509; active means well fitted curve in the direction sought with a large enough effect in the signal ratio in the repeat runs, not every such curve was filed as active; the % refers to the signal ratio)
In short: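 Pathway activation was measured in ME-180 cells stably expressing beta-lactamase under NF-kB response element control. Substrate cleavage was read as the 460/530 nm emission shift after 5 hr compound incubation.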

[13] = qHTS assay to identify small molecule agonists of the NFkB signaling pathway - cell viability counter screen (AID 1159515; calls by dose curve; further: series mostly up to about 61 µM; on the % scale 0 is the no-effect control and ±100 the full control effect; nearly all actives have a fitted effect of over 55% in size)
In short: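 Cells are seeded (2,000 NFkB-bla ME-180 per well), rested overnight, and dosed with DMSO-dissolved compounds for 5 hr at 37 C. Viability is then read by CellTiter-Glo luminescence after 30 min at room temperature.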

[14] = qHTS assay to identify small molecule agonists of the endoplasmic reticulum stress response signaling pathway (AID 1159516; active means well fitted activation curve with a large enough effect in the signal ratio in the repeat runs, not every such curve was filed as active; the % refers to the signal ratio; further: on the % scale 0 is the no-effect control and ±100 the full control effect)
In short: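 Cells are seeded at 1,500 per well and incubated overnight. Compounds in DMSO are added for 5 hr at 37 C, then beta-lactamase FRET substrate for 2 hr at room temperature, and fluorescence at 460 and 530 nm is measured.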

[15] = qHTS assay to identify small molecule agonists of the endoplasmic reticulum stress response signaling pathway - cell viability counter screen (AID 1159517; calls by dose curve)
In short: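 ESRE-bla HeLa cells (1,500/well) were plated overnight at 37 C and exposed to compounds for 5 hr. After the 2 hr beta-lactamase substrate read, CellTiter-Glo went into the same wells, and luminescence was read after 30 min at room temperature.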

[16] = qHTS assay to identify small molecule antagonists of the retinoid-related orphan receptor gamma (ROR-gamma) signaling pathway - cell viability counter screen (AID 1159520)
In short: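 Cytotoxicity was read from cellular ATP (CellTiter-Glo luminescence) after 16 hr at 37 C with 1 uM doxycycline induction. The inducer was added 2 hr after compound transfer to Tet-on ROR gamma CHO cells.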

[17] = target: Nuclear receptor ROR-gamma (Homo sapiens) (UniProt P51449); test: qHTS assay to identify small molecule antagonists of the retinoid-related orphan receptor gamma (ROR-gamma) signaling pathway (AID 1159521)
In short: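 Screening format: cell-based luciferase reporter in CHO cells with doxycycline-inducible RORγ. Compound pre-exposure lasts 2 h, doxycycline is 1 uM final, induction runs 16 h at 37 C, and ONE-Glo luminescence is read.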

[18] = qHTS assay to identify small molecule agonists of the AP-1 signaling pathway - cell viability counter screen (AID 1159525; calls by dose curve; further: nearly all actives have a fitted effect of over 55% in size)
In short: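 Intracellular ATP by Cell Titer Glo luminescence (30 min, RT) in the same ME-180 AP-1-bla wells after the 5 h compound exposure at 37 °C. Normalised to tetra n-octyl ammonium bromide and DMSO controls.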

[19] = qHTS assay to identify small molecule agonists of the AP-1 signaling pathway (AID 1159526; calls by dose curve; further: on the % scale 0 is the no-effect control and ±100 the full control effect)
[20] = target: Bile acid receptor (Homo sapiens) (UniProt Q96RI1); test: qHTS assay to identify small molecule agonists of the farnesoid-X-receptor (FXR) signaling pathway (AID 743220; active means well fitted activation curve with a large enough effect in the signal ratio in the repeat runs, not every such curve was filed as active; the % refers to the signal ratio; further: on the % scale 0 is the no-effect control and ±100 the full control effect)
In short: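 FXR-UAS-bla HEK 293T cells carrying a UAS-driven beta-lactamase reporter were plated for 5 h at 37C/5% CO2, then exposed to DMSO-dissolved Tox21 10K compounds for 16 h at 37C. A LiveBLAzer B/G FRET substrate was loaded for 2 h at room temperature before fluorescence reading.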

CCOC(=O)C(=O)c1csc(NC=O)n1
inactive: outcome [1] | outcome [2] | outcome [3] | outcome [4] | outcome [5] | Potency [6] | outcome [7] | outcome [8] | outcome [9] | outcome [10] | outcome [11] | outcome [12] | outcome [13] | outcome [14] | outcome [15] | outcome [16] | outcome [17] | outcome [18] | outcome [19]

CC(C)C(=O)Nc1cccc(C(F)(F)F)c1
inactive: outcome [1] | outcome [2] | outcome [3] | outcome [4] | Potency [6] | outcome [7] | outcome [8] | outcome [9] | outcome [10] | outcome [11] | outcome [12] | outcome [13] | outcome [14] | outcome [15] | outcome [16] | outcome [17] | outcome [18] | outcome [19]

O=[Si]=O
inactive: outcome [1] | outcome [2] | outcome [3] | outcome [4] | Potency [6] | outcome [7] | outcome [8] | outcome [9] | outcome [10] | outcome [11] | outcome [12] | outcome [13] | outcome [14] | outcome [15] | outcome [16] | outcome [17] | outcome [18] | outcome [19]

CCCCCCCCCCCCCC(=O)OC
inactive: outcome [1] | outcome [2] | outcome [3] | outcome [4] | Potency [6] | outcome [7] | outcome [8] | outcome [10] | outcome [11] | outcome [12] | outcome [13] | outcome [14] | outcome [15] | outcome [16] | outcome [17] | outcome [18] | outcome [19]

BrC/C=C/CBr
inactive: outcome [1] | outcome [2] | outcome [3] | outcome [4] | outcome [5] | Potency [6] | outcome [20] | outcome [7] | outcome [10] | outcome [11] | outcome [12] | outcome [13] | outcome [14] | outcome [15] | activity, negative = cytotoxicity [16] -4.58% [at 19 µM] | activity change, negative = inhibition [17] -16.8% [at 19 µM] | viability change, negative = cytotoxic [18] 1.78% [at 15.8 µM] | activation [19] -6.33% [at 15.8 µM]

O=C(O)Cc1cccc(-c2cc(CCCCCCc3ccc(O[C@H]4O[C@H](CO)[C@@H](O)[C@H](O)[C@@H]4O)c(-c4cccc(CC(=O)O)c4)c3)ccc2O[C@H]2O[C@H](CO)[C@@H](O)[C@H](O)[C@@H]2O)c1
inactive: activity change, negative = cytotoxicity [1] 4.03% [at 0.55 µM] | activation [2] -0.0045% [at 0.55 µM] | viability change, negative = cytotoxic [3] 9.66% [at 0.575 µM] | ratio activity, negative = inhibition [4] -1.95% [at 0.575 µM] | activity change, negative = inhibition [5] -1.58% [at 0.55 µM] | viability change, negative = cytotoxic [6] 5.41% [at 0.55 µM] | activation [20] 5.49% [at 0.55 µM] | activity change, negative = cytotoxicity [7] 0.163% [at 0.55 µM] | activity change, negative = cytotoxicity [10] -3.17% [at 0.55 µM] | viability change, negative = cytotoxic [11] 5.12% [at 0.628 µM] | activation [12] 0.357% [at 0.628 µM] | activity, negative = cytotoxic [13] 0.959% [at 0.628 µM] | activation [14] 1.35% [at 0.628 µM] | activity change, negative = cytotoxicity [15] 4.41% [at 0.628 µM] | activity, negative = cytotoxicity [16] 0.991% [at 0.349 µM] | activity change, negative = inhibition [17] -17.6% [at 0.35 µM] | viability change, negative = cytotoxic [18] 1.08% [at 0.29 µM] | activation [19] -4.69% [at 0.29 µM]

CCCCCC1Nc2cc(C(F)(F)F)c(S(N)(=O)=O)cc2S(=O)(=O)N1 (stereo unspecified)
inactive: outcome [1] | outcome [2] | outcome [3] | outcome [4] | Potency [6] | outcome [7] | outcome [8] | outcome [9] | outcome [10] | outcome [11] | outcome [12] | outcome [13] | outcome [14] | outcome [15] | outcome [16] | outcome [17] | outcome [18] | outcome [19]

CC(CC(=O)O)CC(C)(C)C (stereo unspecified)
inactive: outcome [1] | outcome [2] | outcome [3] | outcome [4] | outcome [5] | Potency [6] | outcome [20] | outcome [7] | outcome [8] | outcome [9] | outcome [10] | outcome [11] | outcome [12] | outcome [13] | outcome [14] | outcome [15] | outcome [16] | outcome [17] | outcome [18] | outcome [19]

Cc1cccc(NC(=S)N(C)C)c1
inactive: outcome [1] | outcome [2] | outcome [3] | outcome [4] | outcome [5] | Potency [6] | outcome [20] | outcome [7] | outcome [8] | outcome [9] | outcome [10] | outcome [11] | outcome [12] | outcome [13] | outcome [14] | outcome [15] | outcome [16] | outcome [17] | outcome [18] | outcome [19]

C1=CCC(c2ccccc2)CC1 (stereo unspecified)
inactive: outcome [1] | outcome [2] | outcome [3] | outcome [4] | Potency [6] | outcome [7] | outcome [8] | outcome [9] | outcome [10] | outcome [11] | outcome [12] | outcome [13] | outcome [14] | outcome [15] | outcome [16] | outcome [17] | outcome [18] | outcome [19]

CCCCCCCCCCCCOC(C)=O
inactive: outcome [1] | outcome [2] | outcome [3] | outcome [4] | Potency [6] | outcome [7] | outcome [9] | outcome [10] | outcome [11] | outcome [12] | outcome [13] | outcome [14] | outcome [15] | outcome [16] | outcome [17] | outcome [18] | outcome [19]

NC(Cc1c[nH]c2ccccc12)C(=O)O (stereo unspecified)
inactive: outcome [1] | outcome [2] | outcome [3] | outcome [4] | Potency [6] | outcome [7] | outcome [8] | outcome [9] | outcome [10] | outcome [11] | outcome [12] | outcome [13] | outcome [14] | outcome [15] | outcome [16] | outcome [17] | outcome [18] | outcome [19]

C=CCOCC(CO)(COCC=C)COCC=C
inactive: outcome [1] | outcome [2] | outcome [3] | outcome [4] | outcome [7] | outcome [8] | outcome [9] | outcome [10] | outcome [11] | outcome [12] | outcome [13] | outcome [14] | outcome [15] | outcome [16] | outcome [17] | outcome [18] | outcome [19]
